# The sample as a whole holds a higher share of the strongest signals than the screen did.
# B1: SP15308C-bot-338-23-338 (Bacteroides ovatus) (protein)
# chain: DEWTDEQFKQLISFKTQPGGWGVTDVHVRYANSAKYTYNLPVLVSGSTDNTDDRLVSFSLRDDTLDILNFEKFGNRPELYFRELPQKYYSFPKELTIPAGQSHALLPIEFSLDGLDDSQKWALPLKVCEDANGTYAVNPRKYYRTAVLRPILFNEFSGRFSGSSLLGTMAGESDIKFSSTEIKLNVVTDSIVFFYAGQRTEDYEDRINYKVFLQFTGDKVDSKKDLYKMKIWAENEKLKFNSYSTPTYKVSSEMDATKTYLKHTYIVISDIDFDFVDYTSVPNYEIEYNMKGGLSVSRDLDTRKPDEDQGSDSKWW
# How the values were obtained:
# Experiment in all cases: glycan array binding signal (z-score within array); higher = stronger binding
# Settings in all cases: glycan notation: IUPAC condensed, linker removed
# [1] = biological target: GlcNAc(b1-2)[GlcNAc(b1-4)]Man(a1-3)[GlcNAc(b1-2)Man(a1-6)]Man(b1-4)GlcNAc(b1-4)GlcNAc
# Procedure, shortened: (§1)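 Glycan array binding is given as a within-array Z-score, which can be read as non-binding when negative. The arrays, 3228 of them, came from the Consortium for Functional Glycomics database and were retained only where the protein sequence was available. Z-scores were averaged across arrays of the same protein sequence at different concentrations or buffers and across linkers.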
# [2] = biological target: GlcNAc(b1-2)[GlcNAc(b1-4)]Man(a1-3)[GlcNAc(b1-4)][GlcNAc(b1-2)[GlcNAc(b1-6)]Man(a1-6)]Man(b1-4)GlcNAc(b1-4)[Fuc(a1-6)]GlcNAc
# Procedure, shortened: as §1
# [3] = biological target: GlcNAc(b1-3)Gal
# Procedure, shortened: as §1
# [4] = biological target: GlcNAc(b1-3)Gal(b1-4)GlcNAc(b1-2)[GlcNAc(b1-3)Gal(b1-4)GlcNAc(b1-6)]Man(a1-6)[GlcNAc(b1-3)Gal(b1-4)GlcNAc(b1-2)Man(a1-3)]Man(b1-4)GlcNAc(b1-4)GlcNAc
# Procedure, shortened: as §1
# [5] = biological target: GlcNAc(b1-3)Gal(b1-4)GlcNAc(b1-3)Gal(b1-4)GlcNAc(b1-2)Man(a1-3)[GlcNAc(b1-3)Gal(b1-4)GlcNAc(b1-3)Gal(b1-4)GlcNAc(b1-2)Man(a1-6)]Man(b1-4)GlcNAc(b1-4)GlcNAc
# Procedure, shortened: as §1
# [6] = biological target: GlcNAc(b1-4)Gal(b1-4)GlcNAc
# Procedure, shortened: as §1
# [7] = biological target: GlcNAc(b1-4)GlcNAc(b1-4)GlcNAc
# Procedure, shortened: as §1
# [8] = biological target: GlcNAc(b1-6)Gal(b1-4)GlcNAc
# Procedure, shortened: as §1
# [9] = biological target: Man(a1-2)Man(a1-3)Man
# Procedure, shortened: as §1
# [10] = biological target: Man(a1-2)Man(a1-6)[Man(a1-3)]Man(a1-6)[Man(a1-2)Man(a1-2)Man(a1-3)]Man
# Procedure, shortened: as §1
# [11] = biological target: Man(a1-3)[Man(a1-6)]Man(a1-6)[Man(a1-3)]Man
# Procedure, shortened: as §1
# [12] = biological target: MurNAc(b1-4)GlcNAc
# Procedure, shortened: as §1
# [13] = biological target: Neu5Ac(a2-3)Gal(b1-4)GlcNAc(b1-2)[Neu5Ac(a2-3)Gal(b1-4)GlcNAc(b1-4)]Man(a1-3)[GlcNAc(b1-4)][Neu5Ac(a2-3)Gal(b1-4)GlcNAc(b1-4)Man(a1-6)]Man(b1-4)GlcNAc(b1-4)GlcNAc
# Procedure, shortened: as §1
# [14] = biological target: Neu5Ac(a2-3)Gal(b1-4)GlcNAc(b1-2)[Neu5Ac(a2-3)Gal(b1-4)GlcNAc(b1-6)]Man(a1-6)[Neu5Ac(a2-3)Gal(b1-4)GlcNAc(b1-2)Man(a1-3)]Man(b1-4)GlcNAc(b1-4)GlcNAc
# Procedure, shortened: as §1
# [15] = biological target: Neu5Ac(a2-3)Gal(b1-4)GlcNAc(b1-3)Gal(b1-4)GlcNAc(b1-3)Gal(b1-4)GlcNAc(b1-2)Man(a1-3)[Neu5Ac(a2-3)Gal(b1-4)GlcNAc(b1-3)Gal(b1-4)GlcNAc(b1-3)Gal(b1-4)GlcNAc(b1-2)Man(a1-6)]GalNAc
# Procedure, shortened: as §1
# [16] = biological target: Neu5Ac(a2-3)Gal(b1-4)GlcNAc(b1-3)[Neu5Ac(a2-3)Gal(b1-4)GlcNAc(b1-6)]GalNAc
# Procedure, shortened: as §1
# [17] = biological target: Neu5Ac(a2-3)Gal(b1-4)[Fuc(a1-3)]GlcNAc(b1-3)Gal(b1-4)[Fuc(a1-3)]GlcNAc(b1-3)Gal(b1-4)[Fuc(a1-3)]GlcNAc
# Procedure, shortened: as §1
# [18] = biological target: Neu5Ac(a2-3)Gal(b1-4)[Fuc(a1-3)]GlcNAc(b1-3)GalNAc
# Procedure, shortened: as §1
# [19] = biological target: Neu5Ac(a2-3)[GalNAc(b1-4)]Gal(b1-4)GlcNAc
# Procedure, shortened: as §1
# [20] = biological target: Neu5Ac(a2-6)Gal(b1-4)GlcNAc(b1-2)Man(a1-6)[GlcNAc(b1-2)Man(a1-3)]Man(b1-4)GlcNAc(b1-4)GlcNAc
# Procedure, shortened: as §1
# [21] = biological target: Neu5Ac(a2-6)Gal(b1-4)GlcNAc(b1-3)Gal(b1-4)GlcNAc(b1-3)Gal(b1-4)GlcNAc(b1-2)Man(a1-3)[Neu5Ac(a2-6)Gal(b1-4)GlcNAc(b1-3)Gal(b1-4)GlcNAc(b1-3)Gal(b1-4)GlcNAc(b1-2)Man(a1-6)]GalNAc
# Procedure, shortened: as §1
# [22] = biological target: Neu5Ac(a2-6)Gal(b1-4)GlcNAc(b1-3)Gal(b1-4)[Fuc(a1-3)]GlcNAc(b1-3)Gal(b1-4)[Fuc(a1-3)]GlcNAc
# Procedure, shortened: as §1
# [23] = biological target: Neu5Ac(a2-8)Neu5Ac(a2-3)Gal(b1-4)Glc
# Procedure, shortened: as §1
# [24] = biological target: Neu5Gc(a2-3)Gal(b1-3)[Fuc(a1-4)]GlcNAc
# Procedure, shortened: as §1
# [25] = biological target: Neu5Gc(b2-6)Gal(b1-4)GlcNAc
# Procedure, shortened: as §1
binder,measurement,setting,value
B1,glycan array binding signal (z-score),[1],-0.931
same,glycan array binding signal (z-score),[2],-0.818
same,glycan array binding signal (z-score),[3],-0.756
same,glycan array binding signal (z-score),[4],0.124
same,glycan array binding signal (z-score),[5],2.87
same,glycan array binding signal (z-score),[6],-0.205
same,glycan array binding signal (z-score),[7],-0.098
same,glycan array binding signal (z-score),[8],-0.182
same,glycan array binding signal (z-score),[9],0.722
same,glycan array binding signal (z-score),[10],-0.109
same,glycan array binding signal (z-score),[11],0.294
same,glycan array binding signal (z-score),[12],-0.64
same,glycan array binding signal (z-score),[13],-0.025
same,glycan array binding signal (z-score),[14],0.382
same,glycan array binding signal (z-score),[15],0.621
same,glycan array binding signal (z-score),[16],-0.252
same,glycan array binding signal (z-score),[17],-0.739
same,glycan array binding signal (z-score),[18],3.23
same,glycan array binding signal (z-score),[19],-0.753
same,glycan array binding signal (z-score),[20],-0.62
same,glycan array binding signal (z-score),[21],2.46
same,glycan array binding signal (z-score),[22],-0.639
same,glycan array binding signal (z-score),[23],-0.032
same,glycan array binding signal (z-score),[24],0.492
same,glycan array binding signal (z-score),[25],0.812

# From the supplement of paper PMC8728848
